Only some compounds are listed: those with a hit (about 3.4% of all), similar ones and a draw of the others.
GPR151 ag – activates the human receptor GPR151. Q8TDV0. PathHunter beta-arrestin GPR151 cells, luminescence. activation, % at 11.2 µM. actives 1% (n = 650,000); in the data active = activation above about 4.9%;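 also: 0% = median of compound wells and 100% = cells with positive control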
TEAD-YAP block – TEAD-YAP interaction inhibition; HEK-TIYL cells, TEAD-Gal4/YAP UAS-luciferase luminescence; inhibition, % at 9.12 µM; actives 1.4% (n = 640,000); AID 1259422; in the data active = inhibition above about 32%;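 also: 0% = median of test compound wells and 100% = reference inhibitor wells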
MITF primary – human MITF inhibition, primary screen; actives 0.91% (n = 650,000); inhibition, % at 2.6 µM; O75030; AlphaScreen MITF homodimerization, bead proximity signal; in the data active = inhibition above about 50%;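 also: 0% = vehicle wells with protein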
Target sequence (O75030 whole entry, looked up): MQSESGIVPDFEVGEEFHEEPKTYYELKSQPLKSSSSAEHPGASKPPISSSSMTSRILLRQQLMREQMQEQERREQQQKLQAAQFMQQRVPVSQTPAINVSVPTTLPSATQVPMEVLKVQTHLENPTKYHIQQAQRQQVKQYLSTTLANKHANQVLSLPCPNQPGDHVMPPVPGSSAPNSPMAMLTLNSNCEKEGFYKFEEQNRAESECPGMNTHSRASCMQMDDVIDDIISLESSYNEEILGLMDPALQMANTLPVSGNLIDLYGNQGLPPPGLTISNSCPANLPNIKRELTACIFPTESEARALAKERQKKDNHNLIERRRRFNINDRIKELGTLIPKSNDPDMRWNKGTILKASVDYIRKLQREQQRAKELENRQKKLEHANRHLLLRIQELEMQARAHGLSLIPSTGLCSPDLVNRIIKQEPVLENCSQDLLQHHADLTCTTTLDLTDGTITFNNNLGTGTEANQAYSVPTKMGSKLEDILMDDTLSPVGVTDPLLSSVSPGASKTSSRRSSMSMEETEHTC
FBW7 activator – human FBW7 E3 ligase activation, primary screen; normalized activity (activation), % at 26.1 µM; actives 0.13% (n = 650,000); AlphaScreen FBW7–phospho-cyclin E peptide binding, activator screen; AID 1259310; Q969H0; in the data active = normalized activity above about 1.9%;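 also: purified mutant Fbw7 with reduced substrate affinity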
GPR151 confirm – human GPR151 activation, confirmation screen; shares compounds with GPR151 ag; GPR151 PathHunter beta-arrestin cells, luminescence, 90 min; % of EA-reagent control over plate median; activation, % at 11.2 µM; 6,700 tested, under 10 active; AID 1508609;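 active = mean percent activation across replicates above the confirmation screen cutoff of 4.91%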
GPR119 ag – counter-screen for GPR151 activators: effect on human GPR119; shares compounds with GPR151 ag; GPR119 PathHunter beta-arrestin cells, luminescence, 90 min; 0 = compound-well median, 100 = enzyme-acceptor control; activation, % at 11.2 µM; actives 0.3% (n = 6,700); AID 1508611;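 active = mean percent activation in the counterscreen above 29.09%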;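 also: counterscreen on off-target GPR119 to flag nonselective hits from the GPR151 activator screen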
Starred values were filed as active, the others as inactive; . = not tested or not shown; ! = not confirmed by another sample.

SMILES	GPR151 ag	TEAD-YAP block	MITF primary	FBW7 activator	GPR151 confirm	GPR119 ag
CC1CCN(C2=NC(=O)/C(=C\c3ccccc3Cl)S2)CC1	1.5	-31.7	8.6	0.1	.	.
Cc1ccc(N=Cc2ccccc2O)cc1C#N	5.6*	10.9	9.6	0.1	-0.3	9.7
CC[C@H](C)[C@@H]1NC(=O)[C@@H]2C[C@H](NC(=O)Nc3cccc(Cl)c3)CN2C1=O	5.3*	-20.9	-10.4	0.0	-0.2	8.6
O=C(CSc1ccc([N+](=O)[O-])cn1)Nc1cccc(C(F)(F)F)c1	5.6*	6.3	-3.5	0.0	-0.6	-7.2
CCC1CCc2c(sc3nc(SCC(=O)Nc4c(C)cccc4C)n(-c4ccccc4)c(=O)c23)C1 (stereo unspecified)	8.1*	1.1	26.8	-0.1	-0.1	-4.3
COc1cc(NC(=O)c2cccc(-c3ccc(N4CCOCC4)nc3)c2)cc(OC)c1OC	-2.0	-42.3	8.9	0.1	.	.
Cc1cc(Nc2ccc(C(=O)O)cc2)c2cccc(C)c2n1	-0.1	3.6	-10.0	0.1	.	.
C=CCn1c2ccccc2n2cc(-c3ccccc3)nc12	-1.9	-11.7	10.0	1.4	.	.
CCCOC(=O)c1c(NC(=O)OC)sc2c1CCC(C)C2 (stereo unspecified)	6.0*	-4.4	13.1	1.2	-0.9	-8.4
O=[N+]([O-])c1ccccc1S(=O)(=O)N1CCN(C2CCCC2)CC1	0.6	3.2	11.4	-0.2	.	.
COc1ccc(C)cc1NC(=O)c1cnc(N2CCN(c3ncccn3)CC2)c2ccccc12	-0.7	11.5	11.4	0.2	.	.
Cc1ccc(CNC(=O)COc2ccccc2C)cc1	7.4*	5.7	-7.2	-0.1	0.8	0.5
CC(C)NC[C@H](O)COc1cccc2ccccc12	8.0*!	1.2	-17.8	0.2	1.7	4.6
CCOc1ccc2c(c1)c(=O)c(C(=O)c1ccccc1)cn2CC(=O)Nc1ccccc1	6.3*	-5.0	13.8	-0.1	-0.1	1.3
CCOc1ccccc1C(=O)Nc1ccc(C(F)(F)F)oc1=O	0.3	9.8	-8.3	0.0	.	.
O=C(C1CCN(Cc2ccc3c(c2)OCO3)CC1)N1CCOCC1	5.2*	-3.7	25.6	0.0	-0.3	10.4
CCOc1ccccc1NC(=O)C1=C(C)NC(=O)NC1c1ccccc1OC (stereo unspecified)	-0.1	3.0	-5.5	-0.1	.	.
Nc1nc(Nc2ccc(-n3ccnc3)cc2)nc2c1ncn2-c1ccsc1	0.9	23.6	5.6	0.0	.	.
CC1=C/C(=N\OS(=O)(=O)c2ccccc2)C(C(C)C)=CC1=O	8.5*	-8.6	19.9	-0.1	0.4	20.1
Oc1ccc(CCNc2nc(NC3CCN(Cc4ccccc4)CC3)nc3c2ncn3-c2ccsc2)cc1	5.6*	24.6	2.4	-0.1	0.4	9.2
O=C1CCC(CCC(=O)N2Cc3ccccc3OC(c3ccccc3)C2)=NN1 (stereo unspecified)	9.9*	-9.7	-3.1	0.0	-0.1	4.6
CC(C)N(C)Cc1nnnn1CC(=O)NC(c1ccccc1)c1ccc(Cl)cc1 (stereo unspecified)	0.2	-14.0	-2.0	0.0	.	.
Cc1cc(C)nc(NC(N)=NCc2ccccc2)n1	-0.3	5.0	6.7	-0.2	.	.
CCc1ccc(OC(=O)c2ccc(C(=O)Oc3ccc(CC)cc3)nc2)cc1	5.4*	9.1	-20.0	0.1	-0.3	-2.8
O=C(Cc1ccc2c(c1)OCO2)N1CCC(O)(c2cccc(F)c2)CC1	6.8*	-6.0	6.0	-0.2	-0.9	-2.5
SMILES	GPR151 ag	TEAD-YAP block	MITF primary	FBW7 activator	GPR151 confirm	GPR119 ag
Cc1ccc(C2=N/C(=C3/OC(=O)c4ccccc43)C(=O)O2)cc1	-1.8	-43.5	-2.2	0.0	.	.
CC(C)(C)n1ncc2c(=O)n(Cc3cccc4ccccc34)cnc21	0.3	6.9	0.5	0.0	.	.
O=C(CN(c1cccc(Cl)c1)S(=O)(=O)c1ccc(Cl)cc1)N1CCOCC1	9.1*	1.8	-3.3	-0.1	-0.4	-6.5
COc1ccc(NC2=CC(=O)CCC2)cc1	-0.5	7.5	4.0	0.1	.	.
CC(C)(C)N1C(=O)c2ccc(C(=O)Nc3ccc([N+](=O)[O-])cc3Cl)cc2C1=O	6.6*	3.6	4.1	0.0	0.3	-0.4
CC(C)c1ccc(NS(=O)(=O)c2ccc3[nH]cc(C(=O)N4CCCC4)c(=O)c3c2)cc1	9.7*	-5.2	49.4	0.5	1.5	3.9
CN(C(=O)CCl)c1nc(-c2ccc(F)cc2)cs1	6.1*	-2.2	-3.9	-0.1	-0.1	2.1
O=[N+]([O-])c1cc(S(=O)(=O)N2CCOCC2)ccc1NN=C1C2CC3CC(C2)CC1C3	5.0*	-3.2	2.0	0.0	0.9	1.7
O=C1c2cccc3c([N+](=O)[O-])ccc(c23)C(=O)N1CCc1ccccc1	6.9*	3.8	14.2	0.1	0.0	1.1
CC(C)CC(=O)Nc1c2c(nn1-c1ccc(Cl)cc1)CSC2	-0.3	-9.9	-0.1	-0.1	.	.
COC(=O)c1ccc(-n2c(C)cc(/C=C(\C#N)C(=O)N3CCOCC3)c2C)cc1	-0.4	1.0	13.1	-0.2	.	.
COc1cc(CN2CCc3nnc(CCc4ccccc4)n3CC2)cc(OC)c1O	0.7	1.7	12.3	0.0	.	.
CCOC(=O)C(C)Sc1nnc(NC(=O)c2c(F)cccc2Cl)s1 (stereo unspecified)	5.0*	1.7	0.5	-0.2	-0.1	4.0
O=C(C1CC(=O)N(CCc2ccccc2)C(=Nc2ccc(F)cc2)S1)N1CCN(c2ccc([N+](=O)[O-])cc2)CC1 (stereo unspecified)	1.0	9.8	1.5	-0.2	.	.
COc1cccc(CN2CCOCC2)c1	-0.1	6.7	-1.6	0.1	.	.
O=C(CCOc1ccccc1)Nc1ccnn1C1CCN(C(=O)CCc2ccccc2)CC1	5.7*	-6.3	0.6	0.0	0.2	5.1
O=C(CSCc1cccc2ccccc12)Nc1ccccc1	-0.6	-12.8	1.6	0.0	.	.
CC1(CCc2ccccc2)NC(=O)N(N)C1=O (stereo unspecified)	6.7*	15.9	-2.6	0.3	-0.7	-3.4
CN(Cc1cccc(C(=O)NCCCCCCNS(=O)(=O)c2cccc3c(N(C)C)cccc23)c1)C(=O)Nc1ccc(-c2cn[nH]c2)cc1	5.7*	20.6	19.4	3.1*	0.4	9.0
COc1ccccc1/C=C/C(=O)c1ccc(O)cc1	-1.4	-20.7	-5.1	-0.1	.	.
O=c1oc(-c2ccco2)nc2sc3c(c12)CCCC3	-2.1	1.8	1.7	0.2	.	.
CC(C)Sc1nc2c(c(=O)[nH]1)C(c1cccs1)C1=C(CCCC1=O)N2 (stereo unspecified)	5.2*	2.2	11.3	-0.1	1.2	5.6

Assay outcomes as filed in PubChem.
